# Only some compounds are listed: those with a hit (about 3.8% of all), similar ones and a draw of the others.
# PfHsp90 set2 – growth inhibition of PfHsp90-expressing yeast, primary screen, antimalarial PfHsp90 inhibitor project, S. cerevisiae, BacTiter-Glo luminescence, single point, set 2 | BacTiter-Glo ATP, 48 h; yeast lacking PDR1 and PDR3 efflux regulators | inhibition, % at 9.4 µM | actives 0.32% (n = 310,000);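 active means every replicate shows inhibition above about 80%, whatever the replicate mean, limit read from the data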;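 further: 0% = DMSO neutral controls and 100% = 20 µM radicicol positive controls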
# TIM10 inh – growth inhibitors of isogenic TIM10 control yeast, primary screen, counter-screen for tim10-1 yeast inhibitor project, luminescence, uHTS; S. cerevisiae TIM10 strain growth, BacTiter-Glo luminescence, 24 h; inhibition, % at 10 µM; actives 1.4% (n = 330,000);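 active means inhibition of 40% or more at the single tested concentration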;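 further: wild-type TIM10 isogenic control strain grown at permissive 25 °C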
# tim10-1 inh – growth inhibitors of tim10-1 mutant yeast, primary screen, luminescence, uHTS; S. cerevisiae tim10-1 ts strain growth, BacTiter-Glo, 24 h; inhibition, % at 20 µM; actives 2.2% (n = 330,000); AID 463190, 2010;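 active means inhibition of at least 40%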;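 further: mutant grown at 25 °C; 0% = DMSO wells with yeast and 100% = wells holding no yeast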
# Beta2AR agonist – beta2AR agonists driving receptor internalization, primary screen, cell-based, FAP fluorogen, flow cytometry; Beta-2 adrenergic receptor (Homo sapiens), P07550; Am2.2-beta2AR cells; response, % (concentration not given with the values); actives 0.43% (n = 340,000); AID 504454, 2011;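 active means response above a set limit, near 3 SD of response in nonfluorescent compounds, cut at about 42% in these data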
# Target sequence (P07550 whole entry, looked up): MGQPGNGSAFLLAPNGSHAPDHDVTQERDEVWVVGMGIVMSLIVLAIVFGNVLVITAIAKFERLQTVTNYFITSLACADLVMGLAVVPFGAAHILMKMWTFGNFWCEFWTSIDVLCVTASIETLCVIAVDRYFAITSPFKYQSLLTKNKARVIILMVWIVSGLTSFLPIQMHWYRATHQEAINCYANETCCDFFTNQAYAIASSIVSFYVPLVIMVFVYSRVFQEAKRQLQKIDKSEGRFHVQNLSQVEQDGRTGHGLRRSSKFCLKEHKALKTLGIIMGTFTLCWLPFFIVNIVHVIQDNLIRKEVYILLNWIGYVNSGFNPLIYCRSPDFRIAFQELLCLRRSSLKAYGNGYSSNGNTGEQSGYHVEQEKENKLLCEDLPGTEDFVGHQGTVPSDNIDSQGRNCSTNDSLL
# tim23-1 inh – growth inhibitors of tim23-1 mutant yeast, primary screen, luminescence, uHTS. AID 463212, 2010. inhibition, % at 20 µM. actives 1.3% (n = 330,000). S. cerevisiae tim23-1 growth, BacTiter-Glo luminescence, 24 h;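 active means growth inhibition of the mutant yeast at or above 50%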;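 further: temperature-sensitive mutant grown at 25 °C; plate controls were DMSO-treated mutant yeast for no effect and medium wells lacking yeast for full effect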
# tim10 confirm – growth inhibitors of wild-type TIM10 yeast, confirmation, counter-screen for tim10-1 synthetic lethality project, single concentration, luminescence, S. cerevisiae. shares compounds with TIM10 inh. S. cerevisiae tim10 strain growth, BacTiter-Glo luminescence, 24 h. inhibition, % at 10 µM. actives 63% (n = 4,600);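 active means inhibition of yeast growth at or above a set limit in either of two replicates at 10 µM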;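 further: this counterscreen used the strain with wild-type TIM10; 0% = yeast with DMSO and 100% = medium wells lacking yeast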
# Numbers without * were called inactive; x = no result given.
SMILES,PfHsp90 set2,TIM10 inh,tim10-1 inh,Beta2AR agonist,tim23-1 inh,tim10 confirm
Cc1ccc(/C=N/NC(=O)NC2CCCCC2)o1,8.6,24.6,13.9,-1.0,13.9,x
NC(=S)Nc1ccc(Cl)c(Cl)c1,18.5,14.3,11.1,0.4,7.5,x
CN(C)CCCNc1cc(C(C)(C)C)nc2c(-c3ccc(Cl)cc3)cnn12,26.8,54.7*,-15.0,17.8,-17.4,60.2*
Cc1ccc(S(=O)(=O)N2CCN(C(=O)COC(=O)CNC(=O)c3ccccc3F)CC2)c(C)c1,-2.1,x,x,1.9,x,x
O=C(NCc1ccccc1)c1cc2ccccc2oc1=O,-3.6,5.3,-1.3,-7.3,8.6,x
CCc1cc(C(=O)NNC(=S)Nc2cccc(C)c2)cs1,14.4,22.8,36.4,7.1,2.3,x
CCn1nc(C)c(/C=N/NC(=S)Nc2ccc(Cl)cc2Cl)c1C,-12.7,42.3*,39.0,-12.0,37.2,-9.8
Cc1csc(NC(=O)c2nn(C)c(C)c2[N+](=O)[O-])n1,-3.1,-19.3,-5.5,3.1,-1.9,x
O=S(=O)(NCCOc1ccccc1F)c1cccc(Br)c1,x,15.4,17.8,-6.6,38.6,x
CC(C)COC(=O)C(C#N)c1nc2ccccc2nc1N1CCN(Cc2ccc3c(c2)OCO3)CC1 (stereo unspecified),-9.4,48.7*,35.4,-2.3,25.4,38.9*
CN(C)CCCN(C(=O)c1cc(-c2cccs2)nc2ccccc12)c1nc2ccc(F)cc2s1,x,49.4*,32.5,16.0,13.3,31.7*
O=C(N/N=C/c1ccccc1OCc1ccccc1)c1cccnc1,1.6,40.3*,29.0,-2.7,42.1,21.5
COc1cc(Cl)ccc1OCc1cc(C(=O)N2CCN(c3ccccn3)CC2)no1,-35.8,55.2*,17.1,-3.8,42.7,68.2*
CCOc1ccc(/C=N/NC(=O)Nc2ccccc2)cc1,x,23.6,12.4,0.1,13.4,x
Cc1ccc(C(=O)C[n+]2cc(-c3ccc(C)cc3)n3c2CCCCC3)cc1,12.6,46.4*,30.2,-0.9,19.7,15.0
COCCN(C(=O)CSc1ccc2c(c1)OCCO2)c1c(N)n(CC(C)C)c(=O)[nH]c1=O,-0.7,-8.3,23.8,0.8,12.2,x
COCCNC(=O)/C(C#N)=C/c1ccc(C(=O)O)cc1,28.5,4.1,0.3,-10.5,-6.8,x
C/C=C(/C)C(=O)OC1c2c(ccc3ccc(=O)oc23)OC(C)(C)C1OC(C)=O (stereo unspecified),27.5,42.1*,38.7,3.0,34.1,2.4
CCOc1ccc(S(=O)(=O)n2nnc3ccccc32)cc1C,x,0.4,-7.7,x,-9.6,x
FC(F)Oc1ccc(NC(=S)NC23CC4CC(CC(C4)C2)C3)cc1,-2.3,52.3*,17.4,2.7,44.1,34.8*
O=S(=O)(Nc1ccc(-n2cccc2)cc1)c1ccc(Cl)c(Cl)c1,-14.5,45.2*,-57.4,-240.0,40.5,40.5*
c1ccc2c(c1)nc(CN1CCOCC1)n1c3ccccc3nc21,-5.3,0.7,22.7,-10.9,13.4,x
NC(=O)C1=CC2C3C=CC2(O)C(=O)OC3O1 (stereo unspecified),-23.5,x,x,-3.4,x,x
Cc1ccc(CN2C(=O)C(C)(C)Oc3ccc(C(=O)N4CCCCC4)cc32)cc1,34.1,45.2*,22.9,-3.9,9.4,3.6
NNc1nc(Nc2ccc([N+](=O)[O-])cc2)nc(N2CCCCCC2)n1,-9.7,97.3*,32.8,8.9,42.0,25.5
CCN1C(=O)C(CC(=O)Nc2ccc(OC)cc2)N(CCc2ccc(F)cc2)C1=S (stereo unspecified),12.1,41.5*,38.1,0.0,41.9,26.3
Clc1ccc(-c2n[nH]c3c2CCCC3)cc1,-14.1,40.9*,23.9,-1.9,42.1,34.0*
O=S(=O)(Nc1ccc(-c2nc3cccnc3s2)cc1)c1cccs1,-4.1,4.1,9.6,-4.6,14.4,x
Cc1ccc(-n2nc3c(c2NC(=O)C(C)(C)C)CS(=O)(=O)C3)cc1,-32.0,1.3,8.4,0.8,11.2,x

# Source: PubChem
